Source: PubChem
A selection: hits, their analogues and other compounds. The true share with any hit is near 1.7%.
DUSP3 inh = blocks human VHR1 dual specificity phosphatase. recombinant VHR phosphatase, pNPP absorbance. inhibition, % at 13.3 µM. hit rate 0.52% among 290,000. AID 1654; in the data active = inhibition above about 50%
Target sequence (P51452 whole entry, looked up): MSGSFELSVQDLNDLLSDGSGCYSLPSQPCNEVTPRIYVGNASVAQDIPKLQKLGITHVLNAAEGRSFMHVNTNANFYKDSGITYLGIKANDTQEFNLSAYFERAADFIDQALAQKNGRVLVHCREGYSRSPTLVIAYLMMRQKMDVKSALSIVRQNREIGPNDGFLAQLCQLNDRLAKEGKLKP
RecA splice inh = blocks M. tuberculosis RecA intein splicing; P9WHJ3; cell-free RecA intein splicing, fluorescence; inhibition, % (test concentration not listed); hit rate 0.75% among 290,000; AID 2221; in the data active = inhibition above about 30%;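 also: 0% = vehicle wells and 100% = reference inhibitor control wells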
3CLpro inhibitor = SARS-CoV 3CLpro protease inhibition. P0C6X7. recombinant SARS-CoV 3CLpro, quenched FRET peptide cleavage. inhibition, % at 6 µM. hit rate 0.14% among 290,000. AID 1706; in the data active = inhibition above about 12%
PriA SSB inh = inhibitors of Klebsiella pneumoniae PriA binding to SSB C-terminal tail | AlphaScreen SSBct-PriA binding, biotinylated peptide | inhibition, % at 33 µM | hit rate 0.6% among 430,000; in the data active = inhibition mostly above about 37%, no sharp cut-off; inactive = mostly below about 20%;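 also: plate controls were negative control peptide for no effect and reference peptide for full effect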
CCHF vOTU inh = CCHFV vOTU protease inhibition; Pep-AMC fluorescence; AID 651958; inhibition, % at 11.5 µM; hit rate 0.55% among 370,000; in the data active = inhibition above about 30%; also: 0% = vehicle wells with enzyme and 100% = no enzyme wells
An asterisk follows results filed as active; . = no result given; ! = not confirmed by another sample.

SMILES	DUSP3 inh	RecA splice inh	3CLpro inhibitor	PriA SSB inh	CCHF vOTU inh
CCOc1ccc(-c2nc(C#N)c(N3CCCCC3)o2)cc1	.	.	.	94*	.
C=CCOCC(O)Cn1c(NCc2ccco2)nc2c1c(=O)[nH]c(=O)n2C (centres undefined)	.	.	.	67*	.
O=C1CCCCN1c1cccc(NS(=O)(=O)c2ccccc2Cl)c1	.	.	.	0	.
Cc1nc2c(C)cccc2c(SC(=N)N)c1CC=C(Cl)Cl	-15	0	1	-4	-2
Cc1nnc(-c2cc3ccccc3n2CC(=O)N2N=C(c3cccs3)CC2c2ccc(F)cc2)o1 (centres undefined)	.	.	.	-14	.
COc1ccc(C(=O)N/C(=C/c2cccs2)C(=O)NCCCn2ccnc2)cc1OC	53*	-4	-1	-3	1
CCOc1ccc(C(=O)Nc2c(N)nc(SCC(=O)NC3CCCCC3)[nH]c2=O)cc1	.	.	.	0	.
O=C(NCC1CCCO1)C1CCCN(S(=O)(=O)c2ccc(Cl)cc2)C1 (centres undefined)	50*	-2	-1	-14	5
Nc1nc2c(s1)CCc1c-2cnn1-c1ccccc1	17	98*	0	4	.
Cc1ccc(NC(=O)Cn2nc(-c3ccccc3)c3sc(N4CCCC4)nc3c2=O)cc1Cl	.	.	.	14	.
CN1CCN(C(CNC(=O)c2cccc(C(F)(F)F)c2)c2ccc(F)cc2)CC1 (centres undefined)	.	.	.	8	.
O=C(Nn1cnnc1)c1ncc(-c2ccc(F)cc2)o1	.	.	.	-11	.
CCCCCOc1ccc(C(=O)Nc2ccc(-c3nc4ccccc4s3)c(O)c2)cc1	.	.	.	-5	.
COc1ccc2c(c1)CCC[C@@]2(O)CNC(=O)C(C)(C)OC(C)=O	.	.	.	-3	.
CC(C)S(=O)(=O)c1cnc(-c2ccccn2)nc1N	-1	2	-1	2	5
CCCN1CCCc2cc(CCNS(=O)(=O)c3ccc(C)cc3C)ccc21	.	.	.	41*	.
O=C(NC[C@@H](c1cccs1)N1CCc2ccccc2C1)C(=O)Nc1ccc(F)c(Cl)c1	.	.	.	-9	.
CCOc1cc(C(=O)NCCc2ccc3c(c2)CCCN3C)cc(OCC)c1OCC	.	.	.	36*	.
Cc1ccccc1/C=N/Nc1nc2ccccc2[nH]1	-5	-1	0	.	-4
CCOC(=O)Nc1ccc2c(c1)N(CCCN(C)C)c1ccccc1CC2	-7	-2	-4	9	0
COc1ccc(/C=C/C(=O)NC(=S)Nc2ccccn2)cc1	2	-1	6	38*	0
O=C1C2=C(Nc3ccccc3SC2c2ccco2)c2ccccc21 (centres undefined)	-8	18	7	48*	4
COc1ccc2sc(N(CCCN(C)C)C(=O)c3ccc(S(=O)(=O)N4CCCc5ccccc54)cc3)nc2c1	.	3	.	36*!	3
Cc1cccc(NC(=O)Nc2nc(CC(=O)NCc3ccco3)cs2)c1	.	.	.	14	.
Cc1cccc(C)c1NC(=O)CSc1cccc2cccnc12	.	.	.	49	.
SMILES	DUSP3 inh	RecA splice inh	3CLpro inhibitor	PriA SSB inh	CCHF vOTU inh
Cc1ccc(-c2cnc(SCc3ccc(F)cc3)n2-c2ccc(OC(F)(F)F)cc2)cc1	.	.	.	-15	.
O=C1NC(=O)C(=Cc2cc3c(cc2Br)OCCO3)C(=O)N1	.	.	.	-7	.
C=CSc1sc(Cl)c(N2CCOCC2)c1[N+](=O)[O-]	24	30*	1	18	-4
CCCCc1ccc(NC(=S)Nc2ccc(Nc3ccc(OC)cc3)cc2)cc1	-13	10	2	84*	4
O=C(CSc1nnc(CNC(=O)c2cccs2)o1)NCc1ccco1	.	.	.	-18	.
Fc1ccc(NC(=S)N/N=C/c2ccc(F)c(F)c2)c(F)c1	52*	-1	0	.	0
CC(C)Nc1ccc(Nc2ccnc3cc4ccccc4cc23)cc1	16	3	-3	97*	21
COc1cccc2cc(C(=O)Nc3nnc(-c4ccc(Br)s4)o3)oc12	.	.	.	-13	.
COc1ccccc1CC(=O)N1CCN(c2ccc(-c3ccccn3)nn2)CC1	.	.	.	158*	.
CCN(Cc1ccc(OC)c(F)c1)C(=O)C1CCCO1 (centres undefined)	21	0	-4	-6	21
Cc1ccc(C(=O)N2CCN(c3oc(/C=C/c4ccc(F)cc4)nc3C#N)CC2)cc1	.	.	.	-5	.
Cc1cc(C)cc(N=c2c([N+](=O)[O-])nn(-c3ccc(Cl)cc3)n2O)c1	41	0	2	51*	-1
COC(=O)C1(C)Cc2cc(OC(C)=O)c(OC(C)=O)cc2N1 (centres undefined)	21	61*	0	.	.
O=C(NO)c1cc(OCC(F)(F)F)ccc1OCC(F)(F)F	23	-3	-3	-9	12
COC(=O)NC1(C(=O)Nc2nc(-c3ccccn3)cs2)CCCC1	.	.	.	95*	.
CN(C)c1ccc(/C=C(\NC(=O)c2ccccc2)C(=O)NCCCn2ccnc2)cc1	10	.	-1	39*	13
O=C(CSc1nc2c(c(=O)[nH]1)CN(Cc1ccccc1)CC2)Nc1ccc2c(c1)OCCO2	.	.	.	11	.
COc1cccc(C(=O)Nc2ccc3c(c2)CN(C(=O)c2ccccc2)CC3)c1OC	.	.	.	7	.
Cc1ccc(N2CN(CC(=O)N3CCCc4ccccc43)S(=O)(=O)c3cccnc32)cc1	.	.	.	-13	.
C[C@H](NC(=O)c1nc[nH]c1C(=O)N1CCN(C(=O)OC(C)(C)C)CC1)C(=O)OCc1ccccc1	13	16	-4	-11	8
COc1cc2nc(N(CCCN(C)C)C(=O)c3ccc(S(=O)(=O)N4CCc5ccccc54)cc3)sc2cc1OC	.	1	.	27	1
COC(=O)CN(c1ccc(F)cc1)S(=O)(=O)c1ccccc1	2	0	-1	15	9
OCCC1CN(CCCc2ccccc2)CCN1Cc1ccc(F)cc1 (centres undefined)	56*	1	4	0	2
CC(C)(CCl)C(=O)NC1CC(=O)N(c2ccc(F)cc2)C1 (centres undefined)	.	.	.	-10	.
COc1ccccc1/C=C(/CC(=O)NCc1ccccc1)c1nc2ccccc2s1	54*	6	4	-44	7
SMILES	DUSP3 inh	RecA splice inh	3CLpro inhibitor	PriA SSB inh	CCHF vOTU inh
Cn1nnnc1SCc1ccc(O)c2ncccc12	.	.	.	124*	.
O=C(NCc1ccc2c(c1)OCO2)c1ccccc1Cl	.	-2	.	-6	1
O=S(=O)(c1cccnc1)N1CCC(c2nnc(-c3ccco3)o2)CC1	.	.	.	-5	.
O=c1c(SCc2cccc([N+](=O)[O-])c2)nccn1-c1ccc(Br)cc1	.	.	.	11	.
O=C1c2cccnc2-c2ncccc21	28	-1	-1	37*!	-1
CCCCNS(=O)(=O)c1ccc2nc(SCC(=O)Nc3ccccc3)[nH]c2c1	-4	5	1	-11	3
CCn1c(COc2ccc(C)cc2)nnc1SCC(=O)C(C)(C)C	25	-2	3	-7	12
COc1ccc(OC)c(NC(=S)Nc2ncccc2C)c1	.	.	.	105*	.
CCOc1ccccc1CN1CCNC(=O)C1CC(=O)NC1CCCCC1 (centres undefined)	51*	-1	-7	-7	-6
Cc1ccc(CNc2nc3ccccc3n3cnnc23)cc1	38	1	-5	98*	-6
